Source: PubChem
LASV entry inh: Lassa virus entry inhibition; Potency, µM (titrated, usually from 37.9 µM), most hits filed as inhibitors; hit rate 1.2% among 300,000; Lassa virus pseudotype entry inhibition, cell reporter; calls by dose curve; tested in HEK293 cells; note: nearly all actives have a fitted effect of over 50% in size
HCMV antiviral: human cytomegalovirus inhibition. HFF cells, HCMV-luciferase reporter, 72 h; stronger effect = lower value. activity change, negative = inhibition, % at 57.5 µM. hit rate 4.5% among 410,000. AID 1259415; in the data active = activity change below about -60%; inconclusive = no clear call, values can overlap the other calls; inactive = above about -39%
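Two compound doses tested in HFFs infected with HCMV-luciferase, MOI 1 PFU/cell, 72 h at 37C. Lysate luminescence read with OneGlo; data normalized against buffer-only and 10uM Salinomycin inhibitor controls.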
Marburg entry inh: Marburg virus entry inhibition. Marburg virus pseudotyped entry inhibition, cell reporter. Potency, µM (doses to about 37.8 µM), most hits filed as inhibitors. hit rate 1.8% among 300,000. AID 540276; calls by dose curve; tested in HEK293 cells
FMDV antiviral: foot and mouth disease virus antiviral activity. FMDV antiviral cell-based qHTS. Potency, µM (titrated, usually from 57.9 µM), actives largely listed as inhibitors. hit rate 1.2% among 410,000; calls by dose curve; tested in HEK293T cells; note: read-out not given here; nearly all actives have a fitted effect of over 45% in size
A number is an active result; - = inactive; ? = inconclusive; . = no result shown; ! = not active in a repeat. Most compounds without a hit are left out; they make up all but 6.2% or so of the library.

SMILES	LASV entry inh	HCMV antiviral	Marburg entry inh	FMDV antiviral
O=C(CSC1=NS(=O)(=O)c2ccccc2N1)NCCc1ccccc1	-	-	-	-
Cn1cc([N+](=O)[O-])c(C(=O)Nc2cc(Oc3ccccc3)cc([N+](=O)[O-])c2)n1	?	-99	?	?
O=C(CN1CCC(NC(=O)c2cccc(F)c2)CC1)Nc1ccc(Br)cc1	-	-	-	?
O=S(=O)(c1ccccc1)N1CCN(Cc2nnc(-c3ccccc3)o2)CC1	.	-	.	-
Cc1cc(C)n2nc(SCC(=O)N3CC(C)CC(C)C3)nc2n1 (stereo not given)	-	-65	-	-
CC1=NOC(=O)/C1=C/c1ccc(O)c(Cl)c1	-	?	-	17.8µM
CCC(C(=O)Nc1ccccc1Cl)n1nc(C)c2c(C)n(-c3ccccc3)nc2c1=O (stereo not given)	-	-80.1	?	-
O=C(NCc1ccccn1)c1cc(-c2ccccc2Cl)nc2ccccc12	-	-	-	-
Cc1cc(Nc2cc(F)ccc2C)nc(-n2nc(C)cc2C)n1	?	-80.0	.	-
CN(C)c1cccc(C(=O)OC(C(=O)Nc2ccc(Cl)cc2C(F)(F)F)c2ccccc2)c1 (stereo not given)	?	-63	?	-
COc1cc(CN2CCc3nc(N4CCN(c5ncccn5)CC4)ncc3C2)cc(OC)c1OC	?	-63	.	28µM
CN(CC(=O)Nc1ccccc1Br)C(=O)CNC(=O)c1ccc(Oc2ccccc2)cc1	.	-63.0	.	-
O=C(O)C1C2C=CC(C2)C1C(=O)OC1CC2CCC1C2 (stereo not given)	-	-	-	-
COc1ccc(C2=C(Nc3ccc(Br)c(C)c3)c3ccccc3C2=O)cc1	-	-	-	28µM
O=[N+]([O-])c1ccc(Nc2ccccc2O)c2nonc12	.	-61	.	-
CCOc1ccc(NC(=O)CN(C)C(=O)CC2CCCCC2)cc1OCC	.	-68	.	-
COc1ccc(-c2cn(-c3ccc(C)c(Cl)c3)c(=S)[nH]2)cc1OC	-	-66	?	?
COc1cc2nc(N(C)C)nc(N)c2cc1OC	-	-94	?	-
O=C(NCCCNc1ccnc2cc(Cl)ccc12)c1ccccc1F	.	-	.	-
C=CS(=O)(=O)c1sc(Cl)c(N2CCOCC2)c1[N+](=O)[O-]	3.16µM	-72.5	5.01µM	25.1µM
COc1cccc(C(=O)NC2CCCc3c2cnn3-c2cc(C)cc(C)c2)c1 (stereo not given)	?	?	?	-
O=C(NC1CCCC1)NS(=O)(=O)c1ccccc1Cl	-	-	-	-
CCOc1ccc(NC(=O)CN2CCN(S(=O)(=O)c3ccc(Cl)cc3)CC2)cc1	-	-	-	-
O=C(N/N=C/c1ccc([N+](=O)[O-])o1)c1cc(-c2cccc(Br)c2)nc2ccccc12	?	-70	?	-
CC(C)Oc1ccc(CNC(=O)c2ccc(NC(=O)c3nsc4ccccc34)cc2)cc1	?	-	.	-
SMILES	LASV entry inh	HCMV antiviral	Marburg entry inh	FMDV antiviral
Cc1cc(OC(=O)c2cccc(F)c2)c([N+](=O)[O-])c(=O)[nH]1	.	-	.	-
Cc1nn(C)c(C)c1N1C(=O)c2cccc3c(Br)ccc(c23)C1=O	-	-74	-	?
COc1ccc(Cn2c(=O)[nH]c3cc(C(=O)N4CCN(c5ccccc5)CC4)ccc3c2=O)cc1	-	-	-	-
Cc1snc(SCc2ccc(Cl)cc2)c1C#N	.	-100	.	-
Nc1ncnc2nc(SCc3ccc(Cl)cc3Cl)[nH]c12	-	-	-	-
Cc1nn(C)cc1C(=O)Nc1cc(Oc2ccc(Cl)cc2)cc([N+](=O)[O-])c1	-	-	?	-
CC1=C(C(=O)Nc2ccccc2C)C(c2ccncc2)n2nc(SCc3ccccc3Cl)nc2N1 (stereo not given)	-	-	-	-
Cc1cccc(-n2ncc3c2CCCC3NC(=O)c2ccncc2)c1C (stereo not given)	.	-79	.	?
Cc1ccc(NC(=O)CSc2nnc(Cn3c(=O)sc4ccccc43)n2C)cc1Cl	.	-	.	-
C=CCNC(=O)/C(C#N)=C\c1cc(Cl)c(O)c(OCC)c1	-	-	-	-
O=c1c2cc(Br)ccc2[nH]c(=S)n1Cc1ccccc1	?	-63	-	-
Cc1cccc(N2CCN(C(=O)CCC(=O)N3Cc4ccccc4Oc4ncccc43)CC2)c1C	?	-94	?	?
O=[N+]([O-])c1ccc(/C=N/Nc2nc(N3CCCCC3)nc(N3CCCCC3)n2)o1	?	-	21µM	-
CC(=O)c1ccc(NC(=O)COCc2cc(-c3ccc(F)cc3)on2)cc1	-	-	.	-
CC(=O)N1CCN(CC(=O)Nc2cc([N+](=O)[O-])ccc2Cl)CC1	.	-	-	-
CCc1ccc(S(=O)(=O)Nc2ccc(-c3ccc(N4CCCCCC4)nn3)cc2)cc1	-	-	.	-
CCc1noc(C)c1C(=O)Nc1ccc(Cl)c(S(=O)(=O)N2CCCCC2)c1	-	-	?	22µM
CCOc1cc(/C=C(/C#N)C(=O)Nc2ccc(O)cc2)cc(Br)c1O	?	-61	?	-
CCOC(=O)CNC(=S)N(CCCN1CCCCCC1)Cc1cccs1	-	-88	?	-
CCOc1ccc(NC(=O)c2ccc3[nH]c(C)cc(=O)c3c2)cc1	-	-	-	-
O=[N+]([O-])c1ccccc1Nc1c2ccccc2nc2ccccc12	?	-62	?	-
O=C(NC(=O)c1ccccc1O)c1ccc(C(F)(F)F)cc1	?	-	?	-
Cc1ccc(C(=O)N/N=C\c2cc3c(cc2Br)OCO3)cn1	-	-	-	-
COc1ccc(OC)c(CN2CCN(C(=O)c3ccc(C)c(S(=O)(=O)Nc4ccccc4OC)c3)CC2)c1	.	-	.	-
CCOC(=O)CSc1nc2sc(C)c(C)c2c(=O)[nH]1	-	-	-	-
SMILES	LASV entry inh	HCMV antiviral	Marburg entry inh	FMDV antiviral
Cc1ccc(NC(=O)CSc2nc3ccccc3nc2Cc2ccccc2)c(Cl)c1	-	-	.	-
Cc1ccc(C(=O)NC(=S)NNC(=O)c2ccccc2)cc1	.	-	.	-
COc1ccc(N2CCN(C(=O)COC(=O)CC(NC(N)=O)c3ccc(Cl)cc3)CC2)cc1 (stereo not given)	.	-62	.	?
O=C(CF)N(O)c1ccc(C=Cc2ccccc2)cc1	1.1µM	-79	1µM	-
COC(=O)/C=C1\SC(=NC(=O)c2cccc([N+](=O)[O-])c2)NC1=O	-	-	-	14.1µM
O=C(Nc1ccccc1)Nc1cc([N+](=O)[O-])ccc1F	?	?	-	-
CC12CCC(=O)N1C(C(=O)Nc1ccccc1N1CCCC1)CS2 (stereo not given)	-	-	?	-
CN1OC(C)(CC(=O)NCc2ccccc2)N=C1c1ccccc1F (stereo not given)	.	-	.	.
Cc1onc(-c2ccccc2)c1CNS(=O)(=O)c1cccc(Br)c1	-	-73	?	-
CCOC(=O)N1C(=O)[C@@](CC)(c2ccccc2)N1C(=O)OCC	.	-	.	35µM
O=c1c2cc(F)ccc2sn1-c1ccccc1	.	-	.	-
O=C(N/N=C/c1cc([N+](=O)[O-])ccc1O)c1cccc2ccccc12	.	-112	.	.
CSCCC(NS(=O)(=O)c1ccc(Cl)cc1)C(=O)OCC(=O)c1c(C)[nH]c2ccccc12 (stereo not given)	?	-	12µM	35µM
Cc1c(Cl)cccc1NC(=O)CC(Cc1ccccc1)C(=O)O (stereo not given)	-	-	?	-
COc1c(N2CCN(C(=S)NCc3ccccc3)C(C)C2)c(F)cc2c(=O)c(C(=O)O)cn(C3CC3)c12 (stereo not given)	-	-67	-	-
Cc1ccc(CS(=O)(=O)c2ncc(Cl)c(C(=O)Nc3nnc(C(C)C)s3)n2)cc1	?	-97.5	?	11.2µM
